# Test results from PubChem BioAssay (EPA / NIEHS).
# Activity calls are given as the source filed them. How the source made its calls: active means hit-call score of the fitted dose curve at least 0.9, where 1 is the maximum; inactive means score below 0.9.
# Experiment: ATG_MRE_CIS: Attagene CIS-FACTORIAL HepG2 Assay for human Metal Responsive Element (MRE) (AID 2282954)
# Settings: HepG2 MRE cis-reporter transcription, Attagene multiplex; actives raise or lower the signal
# Summary of the method: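 Fluorescent reporter fragments separated by capillary electrophoresis give mRNA induction for the MRE unit after 24 h treatment of transfected HepG2 cells. Endogenous transcription-factor activity is read; DMSO serves as negative control and baseline.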
SMILES,outcome,AC50
CCCCNC(=O)NS(=O)(=O)c1ccc(N)cc1,inactive,–
CCOC(=O)c1ccccc1OC,inactive,–
CC(C)(CO)[N+](=O)[O-],inactive,–
CC1(C)C(=O)N(Br)C(=O)N1Cl,inactive,–
COc1ccc(O)cc1,inactive,–
CC(=O)Nc1ccc(CC(=O)O)cc1,inactive,–
CC(C)C1CCC(O)CC1 (configuration not stated),inactive,–
C=C(C)C(=O)O,inactive,–
CCCCCNCCCCC,inactive,–
COc1cc(C=O)ccc1OC(=O)C(C)C,inactive,–
O=C[C@H](O)[C@H](O)[C@H](O)CO,inactive,–
CCCCOCCOCCOCCOCCO,inactive,–
C=C[Si](OCC)(OCC)OCC,inactive,–
CCCCCCOC(=O)CCCCC,inactive,–
COC(C)CCO (configuration not stated),inactive,–
OCCOc1cccc(OCCO)c1,inactive,–
C=C(C)[C@@H]1CC[C@@H](C)C[C@@H]1O,inactive,–
CCCCCCCCCCCCN(CCCCCCCCCCCC)CCCCCCCCCCCC,inactive,–

SMILES,outcome,AC50
Cc1ccc(C(C)C)cc1O,inactive,–
CC(=O)[O][Al][O]C(C)=O,inactive,–
CC(=O)c1c(C)cc(C(C)(C)C)cc1C,inactive,–
CCCCCCCCCCCCCCCC(=O)OC[C@H](O)[C@H]1OC(=O)C(O)=C1O,inactive,–
C=C(C)C(=O)O[C@H]1C[C@@H]2CC[C@@]1(C)C2(C)C,inactive,–
CCCCCOC(=O)CCC,inactive,–
Nc1nc2ccc([N+](=O)[O-])cc2s1,inactive,–
CCCCCCCCCCCCCOS(=O)(=O)O,inactive,–
CCCCN,inactive,–
CC(C)=CCO,inactive,–
NCCCCCCN,inactive,–
C=C(C)C(=O)Nc1ccc(Cl)c(Cl)c1,–,18.9 µM (active)
O=S(=O)(O)NC1CCCCC1,inactive,–
CC(C)C(C)(C)C(C)(C)C(C)(C)S,inactive,–
C=C(C)C1CCC(C)CC1O (configuration not stated),inactive,–
CC(C)[C@@H]1CC[C@@H](C)CC1=O,inactive,–
O=c1[nH]c(=O)n([C@H]2CCCO2)cc1F,inactive,–

# Experiment: ATG_PBREM_CIS: Attagene CIS-FACTORIAL HepG2 Assay for human Phenobarbital-responsive Enhancer Module (PBREM) (AID 2282955)
# Settings: HepG2 PBREM cis-reporter, Attagene multiplexed transcription; actives raise or lower the signal
# Summary of the method: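 Endogenous transcription factors in human liver HepG2 cells drive a PBREM cis-element reporter, whose transcript level after 24 h treatment is quantified by RT-PCR with capillary electrophoresis; activity fitted in both directions against DMSO.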
SMILES,outcome,AC50
CCCCNC(=O)NS(=O)(=O)c1ccc(N)cc1,inactive,–
CCOC(=O)c1ccccc1OC,inactive,–
CCCCCCCCCCN,inactive,–
CC(C)(CO)[N+](=O)[O-],inactive,–
CC1(C)C(=O)N(Br)C(=O)N1Cl,inactive,–
CC(=O)Nc1ccc(CC(=O)O)cc1,inactive,–
CC(C)C1CCC(O)CC1 (configuration not stated),inactive,–
CCCCCNCCCCC,inactive,–
O=C[C@H](O)[C@H](O)[C@H](O)CO,inactive,–
COC(C)CCO (configuration not stated),inactive,–
OCCOc1cccc(OCCO)c1,inactive,–
CCCCCCCCCCCCN(CCCCCCCCCCCC)CCCCCCCCCCCC,inactive,–
CC(=O)[O][Al][O]C(C)=O,inactive,–
CCCCCCCCCCCCCCCC(=O)O,inactive,–
CC(=O)c1c(C)cc(C(C)(C)C)cc1C,inactive,–
CCCCCCCCCCCCCCCC(=O)OC[C@H](O)[C@H]1OC(=O)C(O)=C1O,–,71.7 µM (active)
CCCCCOC(=O)CCC,inactive,–
Nc1nc2ccc([N+](=O)[O-])cc2s1,inactive,–
CCCCN,inactive,–
C=C(C)C(=O)Nc1ccc(Cl)c(Cl)c1,–,27.8 µM (active)
O=S(=O)(O)NC1CCCCC1,inactive,–
O=c1[nH]c(=O)n([C@H]2CCCO2)cc1F,inactive,–
